Assay outcomes: PubChem BioAssay, University of Kansas High Throughput Screening Laboratory
mHTT CaM bind: mutant huntingtin-calmodulin interaction inhibitors – biochemical, AlphaScreen, primary screen; AlphaScreen His-mHTT/GST-CaM binding, luminescence; P42858; actives 3.6% (n = 190,000); inhibition, % at 15 µM;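 note: 0% = both proteins with DMSO and 100% = one protein alone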
Pf apPOL inh: Pf-apPOL inhibitors, biochemical, fluorescence; Plasmodium falciparum apicoplast DNA polymerase (apPOL); Recombinant Pf-apPOL, molecular beacon fluorescence, 1.5 h; actives 0.25% (n = 210,000); inhibition, % at 10 µM
Numbers without * were called inactive; · = not tested or not shown; ! = not confirmed by another sample. Compounds with a hit are over-represented: about 3.5% of the library has one in this group of screens. Cut-off read from the data, not from the text of the source: active = inhibition above about 50%; inactive = the rest.

SMILES	mHTT CaM bind	Pf apPOL inh
Nc1cccc2ccc(-c3cnc4ccccc4c3)nc12	57*	-1
COc1ccc(C=C2c3cc([N+](=O)[O-])cc([N+](=O)[O-])c3-c3c2cc([N+](=O)[O-])cc3[N+](=O)[O-])cc1	100*	1
Fc1cccc(CN2CCc3nc(Nc4ccc5c(c4)OCO5)ncc3C2)c1	18	-5
Cc1ccccc1CNC(=O)C1(C)CCCN(S(=O)(=O)c2ccccc2Cl)C1 (stereo unspecified)	-5	1
COc1cccc(C2C(=C(O)c3ccc4c(c3)OCO4)C(=O)C(=O)N2CCN(C)C)c1OC (stereo unspecified)	-7	1
CNC(=O)c1ccnc(N2CCNC(c3ccccc3)C2)c1 (stereo unspecified)	3	10
CN1CCC2(CC1)C(C#N)=C(O)NC1=C2C(=O)CC(C)(C)C1	2	·
CC1(C)CC2CC(C)(CN2c2ccc(C(=O)O)cc2[N+](=O)[O-])C1 (stereo unspecified)	12	-2
Cc1cccc(NC(c2ccccn2)c2ccc3ccc(C)nc3c2O)n1 (stereo unspecified)	99*	-3
CCC(=O)NC(c1ccccc1Cl)c1cc(Cl)c2cccnc2c1O (stereo unspecified)	100*	6
CC(C)C(=O)N1CCN(c2nc3c(s2)CC(C(=O)N2CCCC2)CC3)CC1 (stereo unspecified)	10	3
Cc1cccc(CNC(=O)c2nn(C)c3c2CN(C(=O)COc2cccc(C)c2)CC3)c1	76*	-5
Cc1cccc(NC(=O)C(=O)NCc2ccccn2)n1	-11	-5
COc1cc(C=C2SC(=S)N(c3ccc4c(c3)OCO4)C2=O)cc(OC)c1OC	17	-5
O=[N+]([O-])c1ccccc1S(=O)(=O)Nc1ccc(Cl)c(Cl)c1	5	-11
CCCC(=O)N1CCCC(c2nc(CCNC(=O)C3CC3)cs2)C1 (stereo unspecified)	4	10
COCCNC(=O)c1ccc2nc(-c3ccco3)c(-c3ccco3)nc2c1	59*	2
Cc1ccc(Cl)cc1N1CCN(C(=O)C2CCN(c3ccncc3)CC2)CC1	100*	2
CSC(=CC(=O)c1sc2scc(C)c2c1C)SC	·	-8
O=c1c(N=Cc2ccccc2)cc2[nH]c3ccccc3c2n1-c1ccccc1	99*	-5
CN(C)S(=O)(=O)n1c(Cc2ccccc2)nc2ccccc21	-19	0
COc1ccc(C(=O)Oc2cc(C)[nH]c(=O)c2[N+](=O)[O-])c(OC)c1	56*	1
COCc1cc(CN2CCCC2)c(O)c2ncccc12	100*	3
COc1cccc(-c2nc(C3CCN(C(=O)c4ccc(Cl)c(Cl)c4)CC3)no2)c1	97*	2
O=C1NC(N2CCOCC2)=N/C1=C/c1ccccc1	-1	-4
SMILES	mHTT CaM bind	Pf apPOL inh
O=[N+]([O-])c1cc(S(=O)(=O)C(F)(F)F)ccc1NCCCN1CCOCC1	-2	1
COc1ccc(C(=O)Nc2ccc(N(C)C)cc2)cc1[N+](=O)[O-]	58*	-6
CCCC1=NN(c2ccccc2)C(=O)/C1=C\c1cc(Br)c(O)c(OC)c1	67*	-2
CCCOc1ccc(/C=C2/N=C(c3ccc(Cl)cc3)OC2=O)cc1OC	10	-5
Cc1cccc(C(=O)Nc2c3c(nn2-c2cccc(C)c2C)CSC3)c1	6	-6
Cc1cc(=O)[nH]c(-n2nc(C)cc2N)n1	98*	-125
COc1ccc(S(=O)(=O)Nc2ccccc2C)cc1OC	-3	-4
Cc1nnc(NC(=O)c2cc(-c3cccs3)nc3ccccc23)s1	-6	5
O=C(NC1CC1)c1cc2nc(-c3cccs3)cc(C(F)(F)Cl)n2n1	-3	-3
CCN=C1SC(C(=O)Nc2ccc(F)cc2)CC(=O)N1CC (stereo unspecified)	-3	-1
O=C(COc1ccccc1[N+](=O)[O-])Nc1cc(C(=O)O)cc(C(=O)O)c1	-6	1
c1ccc(-c2csc(Nc3ncccn3)n2)nc1	98*	-1
Cc1ccc(CN2CCc3c(cc(C(=O)NCCCN(C)C)n3C)C2)cc1	24	2
O=C(/C=C/c1ccccc1)Nc1c2c(nn1-c1ccc([N+](=O)[O-])cc1)CSC2	56*	-10
CCN(CC)c1ccc(Nc2nc(-c3ccccc3)cs2)cc1	80*	3
C=CCN1C(=O)C(=O)c2cc(Br)ccc21	9	3
COc1ccc(/C=C2\CCCC3=C2OC(N)=C(C#N)C3c2ccc(OC)c(OC)c2)cc1OC (stereo unspecified)	38	-2
CC(=O)N1CCc2cc(Br)cc(S(=O)(=O)N3CCc4ccccc4C3)c21	0	-4
COc1cccc(Cc2nnc(-c3ccc4nsnc4c3)o2)c1	·	-7
COc1ccc(C(=O)N2CCN(c3ccc(C(C)C)cc3)C(=O)C2C)cc1 (stereo unspecified)	-3	-6
CCOC(=O)Oc1ccc2c(=O)c(-c3ccc(OC)cc3)c(C)oc2c1	6	1
COc1cccc(C2Oc3ccccc3C3CC(c4cccs4)=NN32)c1O (stereo unspecified)	51*	8
COc1ccc(C2C3=C(Nc4ncnn42)c2ccccc2OC3c2cccc(Cl)c2)cc1 (stereo unspecified)	41	-10
CN(C(=O)c1nn2c(c1Cl)NC(c1cccs1)CC2C(F)(F)F)C1CCCCC1 (stereo unspecified)	77*	4
CCOC1=NN(c2ccc([N+](=O)[O-])cc2)C(=O)/C1=C/c1ccco1	44	-48
SMILES	mHTT CaM bind	Pf apPOL inh
COc1ccccc1C1CC(c2cccc(F)c2)=NN1C(=O)CN1CCN(C)CC1 (stereo unspecified)	99*	0
Brc1ccc(-c2ccc(CNCc3ccco3)o2)cc1	92*	-9
CCCC(CCC)C(=O)Nc1cccc(NC(=O)c2ccco2)c1	2	2
NC(=O)CSc1nc2sc3c(c2c(=O)n1-c1ccc(Cl)cc1)CCC3	2	-3
COc1ccccc1C=CC(=O)Oc1c(C)cccc1C	-121	1
NC(=NOC(=O)Nc1ccc(Cl)cc1)c1cccc(CS(=O)(=O)c2cccs2)c1	·	-7
Cc1cccc2c1NC(c1ccc([N+](=O)[O-])cc1)C1CC=CC21 (stereo unspecified)	17	3
Cc1nc2cc(C(=O)NCc3cccnc3)ccc2n1-c1ccc(Br)cc1	29	-1
COc1ccc(C(=O)N2N=C(c3cccc(Br)c3)CC2(O)C(F)(F)F)cc1 (stereo unspecified)	50*	0
CCOc1ccc(N=C2NC(=O)/C(=C\c3ccc(OC)c(OC)c3)S2)cc1	8	-3
COc1cccc(/C=C2/C(=O)N(c3ccccc3)N=C2C)c1OC	21	-2
COc1cc(C=C2Oc3c(ccc4c3CN(CCN3CCOCC3)CO4)C2=O)cc(OC)c1OC	89*	-36
COC(=O)c1ccccc1NC(=O)c1nc(-c2cccc(F)c2)n2c1CCCCC2	3	1
COc1ccc(Cl)cc1N1C(=O)C2CCCN2C1c1cc(OC)c(OC)c(OC)c1 (stereo unspecified)	-4	-1
CC(NC1=C(Cl)C(=O)c2ccccc2C1=O)C(=O)O (stereo unspecified)	22	9
Cc1cc(OCC(=O)N2N=C(C3CCCCC3)CC2(O)C(F)(F)F)ccc1Cl (stereo unspecified)	100*	1
